# Measured values published in the supplement of paper PMC10849652.
# Targets with a hit are over-represented here; the source holds about 7,900 in all. About 0.6% of all pairs of compound and target were hits.
# Tests used:
# Experiment in all cases: log2 fold change, soluble protein after heating vs DMSO (PISA); higher = thermal stabilisation; K562 cells, 10 uM, 30 min; active = over 0.2 and 3.5 SD of the protein, either way, in both replicates (recomputed)
# [1] = compound: CC[C@@H]1C(=O)N(C)c2cnc(Nc3ccc(C(=O)NC4CCN(C)CC4)cc3OC)nc2N1C1CCCC1
# How it was run: (§1)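 Thermal stability values are relative to control samples and come from duplicates. They are expressed as log2 fold changes. For measurement, K562 cells (2×10^6 cells/mL) received 10 μM compound for 30 min, and aliquots were heated for 3 min over 48°C-58°C, pooled, and extracted at 4°C in PBS with 0.5% NP-40. Soluble protein, the supernatant after 21,000xg for 90 min, was quantified by TMTpro 16plex LC-MS/MS with equalised channel sums.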
# [2] = compound: CC[C@@H]1C(=O)N(C)c2cnc(Nc3ccc(C(=O)N[C@H]4CC[C@H](N5CCN(CC6CC6)CC5)CC4)cc3OC)nc2N1C(C)C [volasertib]
# How it was run: as §1
# [3] = compound: CC[C@H](C)[C@@H](C(=O)N[C@@H]([C@@H](C)O)C(=O)N[C@@H](CC(C)C)C(=O)[C@]1(CO1)C)NC(=O)[C@H]([C@@H](C)CC)N(C)C(=O)C [epoxomicin]
# How it was run: as §1
# [4] = compound: CCn1cc(-c2ccnc3[nH]c(-c4cccc(CN(C)C)c4)cc23)c(-c2ccc(NC(=O)N(C)C)cc2)n1
# How it was run: as §1
# [5] = compound: CN(C)CC(=O)Nc1ccc2[nH]c(=O)c3ccccc3c2c1
# How it was run: as §1
# [6] = compound: CN(CCOC1=CC=C(C=C1)C[C@H]2C(=O)NC(=O)S2)C3=CC=CC=N3 (racemic) [rosiglitazone]
# How it was run: as §1
# [7] = compound: CN1CCC(CNc2ccc3ncc(-c4cccc(OC(F)(F)F)c4)n3n2)CC1
# How it was run: as §1
# [8] = compound: CN1CCN(c2nc(C3=C(c4c[nH]c5ccccc45)C(=O)NC3=O)c3ccccc3n2)CC1 [sotrastaurin]
# How it was run: as §1
# [9] = compound: CN1CCc2c(c3ccccc3n2Cc2ccc(C(=O)NO)cc2)C1 [Tubastatin A]
# How it was run: as §1
# [10] = compound: CNC(=O)c1ccc(Nc2ncc(C(F)(F)F)c(NCc3nccnc3N(C)S(C)(=O)=O)n2)cc1 [defactinib]
# How it was run: as §1
# [11] = compound: CNCc1ccc(-c2[nH]c3cc(F)cc4c3c2CCNC4=O)cc1 [rucaparib]
# How it was run: as §1
# [12] = compound: COC(=O)N[C@@H](C)CNc1nccc(-c2cn(C(C)C)nc2-c2cc(Cl)cc(NS(C)(=O)=O)c2F)n1 [encorafenib]
# How it was run: as §1
# [13] = compound: COC(=O)[C@H](CCSC)NC(=O)C1=C(C=C(C=C1)NC[C@H](CS)N)C2=CC=CC=C2
# How it was run: as §1
# [14] = compound: CCn1c(C(=O)N(C2CC2)C2CC2)cc2c3c(ncn3C)c(Nc3cc(C)n(C)n3)nc21
# How it was run: as §1
# [15] = compound: CN1CC[C@H](c2c(O)cc(O)c3c(=O)cc(-c4ccccc4Cl)oc23)[C@H](O)C1 [alvocidib]
# How it was run: as §1
# [16] = compound: CNC(=O)C1=CC=CC=C1NC2=NC(=NC=C2Cl)NC3=C(C=C(C=C3)N4CCOCC4)OC
# How it was run: as §1
# [17] = compound: CC[C@H](C)N1C=C(C2=C(C=C(C=C21)C3=CN=C(C=C3)N4CCNCC4)C(=O)NCC5=C(C=C(NC5=O)C)C)C
# How it was run: as §1
# [18] = compound: CN1C2=C(C3=C1C(=O)N(N=C3)CC4=CC(=CC=C4)N)SC(=C2)S(=O)C
# How it was run: as §1
# [19] = compound: CNc1nc(-c2ccc3c(N)n[nH]c3c2)cc(N2C[C@@H](C(=O)NC3CCCCC3)CC[C@H]2C)n1
# How it was run: as §1
# [20] = compound: CN1CCN(CCOc2cc(OC3CCOCC3)c3c(Nc4c(Cl)ccc5c4OCO5)ncnc3c2)CC1 [saracatinib]
# How it was run: as §1
# Chain of UniProt P05091 (P05091 whole entry, looked up): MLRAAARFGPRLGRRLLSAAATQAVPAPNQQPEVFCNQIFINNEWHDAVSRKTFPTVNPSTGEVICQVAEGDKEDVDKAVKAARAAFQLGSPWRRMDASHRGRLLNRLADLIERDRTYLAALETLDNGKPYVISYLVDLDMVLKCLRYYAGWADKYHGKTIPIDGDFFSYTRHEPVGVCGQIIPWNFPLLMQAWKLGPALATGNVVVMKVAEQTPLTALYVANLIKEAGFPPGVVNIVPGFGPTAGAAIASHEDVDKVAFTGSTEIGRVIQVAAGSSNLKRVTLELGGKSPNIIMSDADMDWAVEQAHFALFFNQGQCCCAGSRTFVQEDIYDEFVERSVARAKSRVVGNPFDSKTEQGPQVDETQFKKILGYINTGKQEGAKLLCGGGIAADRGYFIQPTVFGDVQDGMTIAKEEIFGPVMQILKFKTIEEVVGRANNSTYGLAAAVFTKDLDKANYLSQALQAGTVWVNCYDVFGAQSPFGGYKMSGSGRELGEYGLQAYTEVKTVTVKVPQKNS
# Chain of UniProt Q13444 (Q13444 whole entry, looked up): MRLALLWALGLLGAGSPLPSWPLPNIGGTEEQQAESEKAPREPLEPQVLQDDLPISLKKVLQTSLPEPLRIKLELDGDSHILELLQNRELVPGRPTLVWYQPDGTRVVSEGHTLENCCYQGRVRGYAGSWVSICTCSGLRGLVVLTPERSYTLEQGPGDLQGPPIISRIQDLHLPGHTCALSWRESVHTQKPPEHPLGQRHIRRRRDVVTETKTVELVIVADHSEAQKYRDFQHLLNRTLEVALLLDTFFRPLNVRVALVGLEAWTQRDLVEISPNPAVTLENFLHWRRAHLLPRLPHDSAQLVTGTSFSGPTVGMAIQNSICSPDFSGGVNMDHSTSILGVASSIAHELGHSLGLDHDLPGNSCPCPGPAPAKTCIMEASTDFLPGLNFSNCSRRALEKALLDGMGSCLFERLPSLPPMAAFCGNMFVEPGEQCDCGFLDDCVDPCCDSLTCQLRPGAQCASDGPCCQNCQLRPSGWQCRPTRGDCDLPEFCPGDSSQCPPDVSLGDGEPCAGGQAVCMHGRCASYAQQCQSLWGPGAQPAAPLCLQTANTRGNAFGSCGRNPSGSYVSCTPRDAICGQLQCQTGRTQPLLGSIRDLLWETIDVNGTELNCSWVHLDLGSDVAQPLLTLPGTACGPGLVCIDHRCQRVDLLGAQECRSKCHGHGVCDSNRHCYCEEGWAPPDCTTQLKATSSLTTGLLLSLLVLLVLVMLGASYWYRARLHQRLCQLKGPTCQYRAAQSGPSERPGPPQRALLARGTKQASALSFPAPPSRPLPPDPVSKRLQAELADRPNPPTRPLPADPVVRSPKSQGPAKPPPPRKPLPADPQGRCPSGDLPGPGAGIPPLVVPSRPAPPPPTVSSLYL
# Chain of UniProt P53367 (P53367 whole entry, looked up): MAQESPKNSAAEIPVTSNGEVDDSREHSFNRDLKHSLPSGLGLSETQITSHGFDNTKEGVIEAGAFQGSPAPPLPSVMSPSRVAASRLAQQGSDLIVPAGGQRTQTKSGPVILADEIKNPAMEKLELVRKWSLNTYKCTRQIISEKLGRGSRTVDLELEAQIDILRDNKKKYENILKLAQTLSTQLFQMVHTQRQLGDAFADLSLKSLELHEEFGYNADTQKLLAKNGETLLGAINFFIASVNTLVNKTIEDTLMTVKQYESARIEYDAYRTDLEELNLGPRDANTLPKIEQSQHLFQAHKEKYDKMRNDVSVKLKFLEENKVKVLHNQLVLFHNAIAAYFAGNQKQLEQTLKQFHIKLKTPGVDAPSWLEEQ
# Chain of UniProt P55008 (P55008 whole entry, looked up): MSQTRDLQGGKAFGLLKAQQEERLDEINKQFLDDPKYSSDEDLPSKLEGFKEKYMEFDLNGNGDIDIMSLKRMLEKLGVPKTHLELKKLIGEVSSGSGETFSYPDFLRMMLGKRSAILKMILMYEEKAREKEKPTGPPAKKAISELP
# Chain of UniProt Q8IUR7 (Q8IUR7 whole entry, looked up): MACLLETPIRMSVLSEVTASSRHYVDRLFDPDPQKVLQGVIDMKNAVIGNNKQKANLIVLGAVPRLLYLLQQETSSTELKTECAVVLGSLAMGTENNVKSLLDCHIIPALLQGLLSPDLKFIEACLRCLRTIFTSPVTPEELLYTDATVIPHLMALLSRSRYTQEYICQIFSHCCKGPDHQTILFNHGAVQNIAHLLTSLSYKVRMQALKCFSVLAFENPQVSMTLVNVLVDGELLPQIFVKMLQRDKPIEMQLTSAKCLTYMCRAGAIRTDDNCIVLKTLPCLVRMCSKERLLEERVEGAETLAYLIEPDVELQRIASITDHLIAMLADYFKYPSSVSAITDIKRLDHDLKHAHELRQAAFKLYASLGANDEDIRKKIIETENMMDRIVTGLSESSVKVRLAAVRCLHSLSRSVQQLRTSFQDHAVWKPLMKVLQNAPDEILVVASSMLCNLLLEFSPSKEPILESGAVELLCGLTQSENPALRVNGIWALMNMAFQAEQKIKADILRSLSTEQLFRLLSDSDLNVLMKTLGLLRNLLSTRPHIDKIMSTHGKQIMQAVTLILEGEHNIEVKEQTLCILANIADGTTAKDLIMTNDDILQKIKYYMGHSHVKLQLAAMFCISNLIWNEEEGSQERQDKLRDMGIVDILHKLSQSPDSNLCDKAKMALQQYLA
# Chain of UniProt Q9UNA0 (Q9UNA0 whole entry, looked up): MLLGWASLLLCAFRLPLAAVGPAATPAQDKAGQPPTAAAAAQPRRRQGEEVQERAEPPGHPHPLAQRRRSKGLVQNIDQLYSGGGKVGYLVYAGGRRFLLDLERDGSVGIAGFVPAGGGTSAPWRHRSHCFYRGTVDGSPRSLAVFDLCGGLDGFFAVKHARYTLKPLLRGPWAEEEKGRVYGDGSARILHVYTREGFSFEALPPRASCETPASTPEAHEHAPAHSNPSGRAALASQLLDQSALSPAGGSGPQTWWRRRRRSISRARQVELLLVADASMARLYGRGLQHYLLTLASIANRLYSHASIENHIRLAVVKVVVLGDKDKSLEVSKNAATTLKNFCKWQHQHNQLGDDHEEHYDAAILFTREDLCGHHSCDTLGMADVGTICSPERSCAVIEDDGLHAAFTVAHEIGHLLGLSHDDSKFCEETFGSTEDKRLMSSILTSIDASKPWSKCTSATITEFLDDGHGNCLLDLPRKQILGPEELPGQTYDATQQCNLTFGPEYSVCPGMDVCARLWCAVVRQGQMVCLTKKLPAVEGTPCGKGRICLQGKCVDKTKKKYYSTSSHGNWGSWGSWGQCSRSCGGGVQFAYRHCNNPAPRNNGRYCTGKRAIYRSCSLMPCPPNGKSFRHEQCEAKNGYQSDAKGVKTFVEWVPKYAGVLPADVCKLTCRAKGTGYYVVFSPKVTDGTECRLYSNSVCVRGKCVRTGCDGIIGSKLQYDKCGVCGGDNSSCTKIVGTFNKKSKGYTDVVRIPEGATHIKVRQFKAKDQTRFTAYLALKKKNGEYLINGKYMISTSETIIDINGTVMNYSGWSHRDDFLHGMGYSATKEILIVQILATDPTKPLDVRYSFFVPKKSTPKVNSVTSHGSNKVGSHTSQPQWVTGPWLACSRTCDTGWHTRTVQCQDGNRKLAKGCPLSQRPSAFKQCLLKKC
# Chain of UniProt P35612 (P35612 whole entry, looked up): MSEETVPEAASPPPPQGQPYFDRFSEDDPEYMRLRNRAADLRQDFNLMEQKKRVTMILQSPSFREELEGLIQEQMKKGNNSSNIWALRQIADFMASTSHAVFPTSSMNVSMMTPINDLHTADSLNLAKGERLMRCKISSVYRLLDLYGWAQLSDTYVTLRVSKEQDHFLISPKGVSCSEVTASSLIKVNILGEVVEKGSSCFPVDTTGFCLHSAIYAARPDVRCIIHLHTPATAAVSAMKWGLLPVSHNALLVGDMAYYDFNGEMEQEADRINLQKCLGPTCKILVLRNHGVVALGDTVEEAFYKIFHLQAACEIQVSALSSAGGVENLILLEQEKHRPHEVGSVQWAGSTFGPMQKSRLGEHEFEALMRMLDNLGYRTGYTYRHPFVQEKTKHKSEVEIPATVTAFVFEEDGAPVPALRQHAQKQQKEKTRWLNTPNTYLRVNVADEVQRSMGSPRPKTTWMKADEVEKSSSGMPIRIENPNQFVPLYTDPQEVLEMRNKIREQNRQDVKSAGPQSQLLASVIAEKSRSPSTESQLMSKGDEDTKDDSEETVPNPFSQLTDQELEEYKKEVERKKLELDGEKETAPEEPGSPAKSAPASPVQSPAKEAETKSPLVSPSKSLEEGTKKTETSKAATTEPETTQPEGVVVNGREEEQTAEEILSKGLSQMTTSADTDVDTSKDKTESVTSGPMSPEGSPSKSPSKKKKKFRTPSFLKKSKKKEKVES
# Chain of UniProt P54922 (P54922 whole entry, looked up): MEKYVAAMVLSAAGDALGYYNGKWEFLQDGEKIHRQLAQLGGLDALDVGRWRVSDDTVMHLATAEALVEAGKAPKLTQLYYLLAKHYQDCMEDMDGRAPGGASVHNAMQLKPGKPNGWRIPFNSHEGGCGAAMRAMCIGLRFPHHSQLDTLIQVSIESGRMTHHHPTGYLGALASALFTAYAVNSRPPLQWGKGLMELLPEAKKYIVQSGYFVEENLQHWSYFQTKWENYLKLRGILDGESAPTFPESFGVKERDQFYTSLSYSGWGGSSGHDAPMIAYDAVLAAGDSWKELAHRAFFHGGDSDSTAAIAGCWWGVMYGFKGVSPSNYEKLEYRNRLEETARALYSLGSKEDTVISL
# Chain of UniProt Q9H7T9 (Q9H7T9 whole entry, looked up): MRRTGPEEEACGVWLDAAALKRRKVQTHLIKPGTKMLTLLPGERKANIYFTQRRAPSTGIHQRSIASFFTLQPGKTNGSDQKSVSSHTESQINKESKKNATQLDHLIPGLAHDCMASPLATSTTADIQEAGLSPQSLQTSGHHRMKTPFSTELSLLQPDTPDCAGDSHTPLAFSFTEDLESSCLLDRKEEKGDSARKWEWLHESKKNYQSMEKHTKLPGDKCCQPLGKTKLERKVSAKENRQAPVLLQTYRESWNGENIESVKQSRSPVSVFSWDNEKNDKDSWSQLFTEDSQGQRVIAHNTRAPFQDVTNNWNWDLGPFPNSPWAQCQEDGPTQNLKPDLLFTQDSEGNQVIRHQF
Target,log2 fold change [1],log2 fold change [2],log2 fold change [3],log2 fold change [4],log2 fold change [5],log2 fold change [6],log2 fold change [7],log2 fold change [8],log2 fold change [9],log2 fold change [10],log2 fold change [11],log2 fold change [12],log2 fold change [13],log2 fold change [14],log2 fold change [15],log2 fold change [16],log2 fold change [17],log2 fold change [18],log2 fold change [19],log2 fold change [20]
ALDH2 isoform 2 (UniProt P05091),0.183 (inactive),0.033 (inactive),-0.176 (inactive),-0.014 (inactive),-0.015 (inactive),0.19 (inactive),-0.072 (inactive),0.161 (inactive),0.005 (inactive),0.06 (inactive),-0.255 (inactive),0.097 (inactive),-0.003 (inactive),,,,,,,
AKNA (UniProt Q7Z591),,0.015 (inactive),,,,,,-0.017 (inactive),,,,,,0.054 (inactive),-0.066 (inactive),-0.074 (inactive),,,,
ABCA4 (UniProt P78363),0.117 (inactive),,-0.046 (inactive),-0.163 (inactive),,0.015 (inactive),-0.087 (inactive),-0.249 (inactive),0.246 (inactive),,0.006 (inactive),0.006 (inactive),,-0.172 (inactive),0.277 (inactive),-0.152 (inactive),-0.202 (inactive),,,
ACVR1 (UniProt Q04771),-0.104 (inactive),-0.2 (inactive),0.16 (inactive),0.065 (inactive),-0.095 (inactive),,0.925 (active),-0.081 (inactive),-0.042 (inactive),-0.095 (inactive),0.029 (inactive),0.122 (inactive),-0.156 (inactive),-0.036 (inactive),0.047 (inactive),0 (inactive),,-0.111 (inactive),-0.106 (inactive),
ATF7 isoform 6 (UniProt P17544),,-0.014 (inactive),-0.028 (inactive),,0.03 (inactive),-0.011 (inactive),,-0.105 (inactive),-0.088 (inactive),0.063 (inactive),,,-0.037 (inactive),0.007 (inactive),0.026 (inactive),-0.096 (inactive),0.041 (inactive),-0.06 (inactive),0.034 (inactive),0.477 (active)
ANGEL1 (UniProt Q9UNK9),,,,,0.038 (inactive),-0.008 (inactive),,,0.089 (inactive),-0.076 (inactive),,,0.095 (inactive),,,,,,,
AUNIP isoform 2 (UniProt Q9H7T9),,-0.03 (inactive),,,-0.163 (inactive),,,-0.085 (inactive),0.278 (inactive),0.043 (inactive),,,0.342 (inactive),0.013 (inactive),0.053 (inactive),0.189 (inactive),,-0.031 (inactive),-0.086 (inactive),-0.007 (inactive)
AZI2 (UniProt Q9H6S1),-0.021 (inactive),,,,0.062 (inactive),-0.001 (inactive),,-0.046 (inactive),-0.078 (inactive),0.018 (inactive),-0.12 (inactive),0.012 (inactive),-0.093 (inactive),-0.041 (inactive),,0.453 (active),-0.063 (inactive),,,
ARMC8 isoform 6 (UniProt Q8IUR7),,,,,0.016 (inactive),-0.004 (inactive),,,,-0.114 (inactive),,,0.108 (inactive),-0.196 (inactive),,-0.088 (inactive),0.048 (inactive),,,
ADD3 isoform 2 (UniProt Q9UEY8),0.021 (inactive),-0.037 (inactive),-0.022 (inactive),0.066 (inactive),0.036 (inactive),,-0.128 (inactive),0.014 (inactive),0.058 (inactive),-0.025 (inactive),-0.036 (inactive),-0.166 (inactive),-0.025 (inactive),,-0.166 (inactive),,,-0.093 (inactive),-0.172 (inactive),-0.112 (inactive)
AFDN isoform 1 (UniProt P55196),-0.019 (inactive),,0.064 (inactive),-0.075 (inactive),-0.069 (inactive),0.104 (inactive),0.062 (inactive),-0.047 (inactive),,0.021 (inactive),0.009 (inactive),0.018 (inactive),-0.302 (inactive),-0.104 (inactive),-0.182 (inactive),-0.025 (inactive),,0.111 (inactive),-0.175 (inactive),-0.192 (inactive)
AIF1 (UniProt P55008),,0.047 (inactive),-0.727 (active),,0.01 (inactive),-0.045 (inactive),,0.025 (inactive),,0.032 (inactive),,,-0.046 (inactive),0.078 (inactive),,0.15 (inactive),,,,
BAP18 isoform 3 (UniProt Q8IXM2),,,,0.028 (inactive),,,0.2 (inactive),,0.301 (inactive),,,,,-0.028 (inactive),,-0.129 (inactive),,,,
ARL4A (UniProt P40617),,,,,,0.063 (inactive),,,,,,,,,,,,,,
ADPRH (UniProt P54922),,0.108 (inactive),-0.04 (inactive),0.097 (inactive),0.1 (inactive),0.141 (inactive),-0.313 (inactive),-0.067 (inactive),0.213 (inactive),-0.076 (inactive),,,0.028 (inactive),-0.067 (inactive),,-0.011 (inactive),0.036 (inactive),,,
BAIAP2 isoform 4 (UniProt Q9UQB8),,,,,,,,0.147 (inactive),0.288 (inactive),,,,,,-0.034 (inactive),,,,,
AUH (UniProt Q13825),0.011 (inactive),0.486 (active),,-0.094 (inactive),0.128 (inactive),0.021 (inactive),0.086 (inactive),,0.152 (inactive),-0.055 (inactive),0.065 (inactive),-0.005 (inactive),0.006 (inactive),-0.129 (inactive),0.016 (inactive),0.003 (inactive),,-0.183 (inactive),-0.062 (inactive),0.184 (inactive)
ADAMTS5 (UniProt Q9UNA0),0.011 (inactive),,,-0.16 (inactive),0.045 (inactive),-0.035 (inactive),-0.039 (inactive),-0.004 (inactive),0.222 (inactive),-0.021 (inactive),-0.04 (inactive),-0.136 (inactive),0.028 (inactive),-0.092 (inactive),0.007 (inactive),-0.13 (inactive),-0.211 (inactive),-0.018 (inactive),-0.048 (inactive),-0.107 (inactive)
ADD2 isoform 9 (UniProt P35612),,-0.1 (inactive),,,,0.196 (inactive),,-0.122 (inactive),,,,,,,,,,,,
ATP6V0A1 (UniProt Q93050),,,,,,-0.082 (inactive),,,,,,,,,,,,,,
ATXN7L3 isoform 2 (UniProt Q14CW9),-0.042 (inactive),,,,,-0.2 (inactive),,0.098 (inactive),,,0.669 (active),0 (inactive),,0.036 (inactive),,-0.038 (inactive),-0.166 (inactive),,,
ARFIP1 isoform 2 (UniProt P53367),,-0.134 (inactive),-0.004 (inactive),0.259 (inactive),,0.088 (inactive),-0.512 (active),-0.041 (inactive),,,,,,-0.102 (inactive),,-0.268 (inactive),0.071 (inactive),-0.124 (inactive),0.279 (inactive),0.026 (inactive)
ADAM15 (UniProt Q13444),,-0.103 (inactive),0.034 (inactive),-0.001 (inactive),0.066 (inactive),-0.099 (inactive),-0.016 (inactive),-0.034 (inactive),0.065 (inactive),-0.04 (inactive),,,0.056 (inactive),-0.177 (inactive),-0.091 (inactive),-0.211 (inactive),-0.02 (inactive),-0.028 (inactive),0.073 (inactive),-0.241 (inactive)
AP2M1 (UniProt C9JTK4),0.03 (inactive),,0.027 (inactive),,-0.243 (inactive),-0.016 (inactive),,0.055 (inactive),-0.045 (inactive),-0.053 (inactive),0.07 (inactive),-0.048 (inactive),0.193 (inactive),,0.203 (inactive),,-0.051 (inactive),-0.049 (inactive),-0.019 (inactive),-0.109 (inactive)
ADD1 isoform 4 (UniProt P35611),,,-0.431 (inactive),-0.001 (inactive),,-0.077 (inactive),0.086 (inactive),,,,,,,,0.087 (inactive),,,,,
ACTR3B (UniProt Q9P1U1),,-0.063 (inactive),,-0.047 (inactive),-0.05 (inactive),,0.048 (inactive),,-0.01 (inactive),0.037 (inactive),,,-0.01 (inactive),0.038 (inactive),,-0.004 (inactive),0.261 (inactive),,,
"BRAF, A0A2R8Y8E0",,,,,,,,,-0.084 (inactive),,,,,-0.078 (inactive),,0.143 (inactive),0.047 (inactive),,,
